# Rows were chosen to be rich in hits. Some 2.9% of all compounds tested hit in one or more screens of this group.
# KLK7 zymogen act – proKLK7 (human) activation, primary screen; purified proKLK7, EDANS-DABCYL substrate fluorescence; 100% is mature enzyme control, 0% vehicle; actives 0.9% (n = 370,000); AID 652039; activation, % at 7 µM;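 active = activation above the mean of all tested compounds plus 3 SD, computed per campaign excluding outliers beyond control limits, cut at about 13% in these data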
# ADAM10 inh – inhibitors of human ADAM10; inhibition, % at 7 µM; O14672; recombinant ADAM10, EDANS/DABCYL FRET peptide cleavage, 3 h; actives 0.62% (n = 370,000);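 active = inhibition above a per-campaign cutoff equal to the mean of compounds falling between control-based bounds plus 3 SD, cut at about 20% in these data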;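 note: 0% = DMSO wells while the 100% control is not disclosed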
# PLC-beta3 inh – PLC-beta3 (human) inhibition, primary screen; Purified PLC-beta3, fluorogenic substrate, fluorescence; inhibition, % at 12.2 µM; actives 0.18% (n = 370,000); AID 720704; in the data active = inhibition above about 11%;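 note: 0% = median of compound wells on plate and 100% = full blocker control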
# ADAM17 inh – inhibits human ADAM17; actives 0.83% (n = 370,000); AID 720648; inhibition, % at 6.95 µM; recombinant ADAM17, EDANS/DABCYL FRET peptide cleavage;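 active = inhibition above the mean of compounds lying between control limits plus 3 SD, set per campaign, cut at about 8.5% in these data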;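 note: 0% = DMSO-only wells as the low control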
# PLC-gamma1 inh – inhibitors of human phospholipase C gamma1; P19174; inhibition, % at 12.2 µM; purified PLC-gamma1, fluorogenic substrate, fluorescence; actives 0.84% (n = 370,000); in the data active = inhibition above about 9.5%
# Target sequence (P19174 whole entry, looked up): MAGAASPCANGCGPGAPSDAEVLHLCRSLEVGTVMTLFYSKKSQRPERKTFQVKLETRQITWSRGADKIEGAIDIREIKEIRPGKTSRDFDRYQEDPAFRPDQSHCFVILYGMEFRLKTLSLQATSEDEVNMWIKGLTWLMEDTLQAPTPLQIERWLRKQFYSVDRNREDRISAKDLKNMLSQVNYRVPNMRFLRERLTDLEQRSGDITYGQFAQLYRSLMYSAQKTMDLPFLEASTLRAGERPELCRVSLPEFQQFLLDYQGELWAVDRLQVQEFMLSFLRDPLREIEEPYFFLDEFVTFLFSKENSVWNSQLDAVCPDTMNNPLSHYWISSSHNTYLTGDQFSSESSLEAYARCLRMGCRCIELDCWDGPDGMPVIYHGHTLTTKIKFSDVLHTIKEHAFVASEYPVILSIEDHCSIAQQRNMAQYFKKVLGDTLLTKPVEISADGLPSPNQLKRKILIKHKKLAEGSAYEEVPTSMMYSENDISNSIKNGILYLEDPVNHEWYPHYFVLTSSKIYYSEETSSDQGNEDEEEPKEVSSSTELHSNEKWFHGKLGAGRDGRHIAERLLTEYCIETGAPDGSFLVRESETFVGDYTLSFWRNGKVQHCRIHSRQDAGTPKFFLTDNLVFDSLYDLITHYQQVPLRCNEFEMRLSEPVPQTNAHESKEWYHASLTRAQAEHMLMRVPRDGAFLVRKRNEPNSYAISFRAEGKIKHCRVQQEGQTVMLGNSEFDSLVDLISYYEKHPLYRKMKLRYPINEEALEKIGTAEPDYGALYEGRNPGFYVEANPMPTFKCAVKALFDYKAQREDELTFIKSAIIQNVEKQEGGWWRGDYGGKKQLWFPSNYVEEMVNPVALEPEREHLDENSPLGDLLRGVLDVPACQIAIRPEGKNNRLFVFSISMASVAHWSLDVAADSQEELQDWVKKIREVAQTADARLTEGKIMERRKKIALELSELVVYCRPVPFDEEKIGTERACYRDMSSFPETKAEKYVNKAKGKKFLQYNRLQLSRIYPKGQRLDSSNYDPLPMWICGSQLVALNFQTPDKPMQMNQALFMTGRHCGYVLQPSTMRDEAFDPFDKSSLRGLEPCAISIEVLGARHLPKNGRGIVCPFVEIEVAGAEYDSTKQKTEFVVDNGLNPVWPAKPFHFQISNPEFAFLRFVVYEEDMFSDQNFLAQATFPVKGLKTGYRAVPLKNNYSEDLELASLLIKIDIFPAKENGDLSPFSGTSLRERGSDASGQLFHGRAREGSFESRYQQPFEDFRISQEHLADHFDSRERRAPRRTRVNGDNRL
# KLK7 act conf – confirmation of human kallikrein-7 zymogen activators. shares compounds with KLK7 zymogen act. purified proKLK7, EDANS-DABCYL substrate fluorescence; scaled: vehicle 0, mature enzyme 100. activation, % at 7 µM. actives 68% (n = 3,200). AID 686949;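 active = activation, as change over the incubation, above the mean of all tested compounds plus 3 SD, cut at about 13% in these data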
# EDANS-DABCYL int – optically interferes with EDANS-DABCYL signal, flagging KLK7 hits | shares compounds with KLK7 zymogen act | EDANS-DABCYL substrate fluorescence interference, no enzyme, 4 h; solvent 0%, active enzyme control 100% | activation, % at 7 µM | actives 80% (n = 3,200) | AID 686952;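 active = activation above the all-compound mean plus 3 SD, ignoring values outside control-based bounds, cut at about 4.8% in these data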;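 note: value is the 4 h activation minus the activation read at time zero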
# K7 EDANS ctr – optically interferes with EDANS-DABCYL fluorescence, kallikrein-7 activator counter-screen | shares compounds with KLK7 zymogen act | EDANS-DABCYL peptide fluorescence interference, no enzyme | EC50, µM | actives 20% (n = 250) | AID 720493;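 active = compounds that raise the fluorescence signal in this interference counterscreen, with EC50 at or below 10 µM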;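 note: intact quenched peptide substrate alone read at 355 nm excitation and 520 nm emission; signal is fluorescence gain from T0 to T4 after four hours at room temperature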
# * marks the source's active call; other numbers are inactive results; i = inactive; / = no result shown.
SMILES,KLK7 zymogen act,ADAM10 inh,PLC-beta3 inh,ADAM17 inh,PLC-gamma1 inh,KLK7 act conf,EDANS-DABCYL int,others
Cc1cc(OCC(=O)N2CCCN(C)CC2)ccc1Cl,0,4,-3,4,7,/,/,
CCOc1ccc(-c2cc(C)[n+](CCO)c(-c3ccc(OCC)cc3)c2)cc1,94*,i,i,-425,i,70*,69*,
CC1([N+](=O)[O-])COP(=O)(Nc2cccc(F)c2)OC1 (stereo not given),0,-10,2,-3,1,/,/,
Cn1c(O)c(/C=C2\C=c3ccccc3=NC2=O)c(=O)n(C)c1=O,13*,-89,-260,-33,-211,14*,12*,
COC(=O)C(C)Oc1cc(C)cc2oc(=O)c3c(c12)CCC3 (stereo not given),16*,i,-200,-203,-155,7,12*,
CC1CN(CC(=O)c2ccccc2Cl)CC(C)O1 (stereo not given),16*,5,2,-2,5,0,0,
N#Cc1ccc2nc(-c3ccc(CN4CCC(n5c(=O)[nH]c6cc(Cl)ccc65)CC4)cc3)c(-c3ccccc3)nc2c1,-3,0,-10,3,-17,/,/,
O=C(NC1CCCCC1)N1Cc2ccc(Br)cc2-n2nncc2C1,0,-13,-1,-5,1,/,/,
O=c1c2ccccc2nc(/C=C/c2ccc(O)cc2)n1-c1cccc(O)c1,214*,-196,-428,-77,-356,207*,78*,
Cn1c(O)c(/C=C2\C=Nc3ccccc32)c(=O)n(C)c1=O,0,1,-2,-3,-2,/,/,
Cc1cc(=O)oc2cc3c(cc12)CCCN3,60*,i,i,i,i,66*,63*,
OC1CN2CCCC(O)C2C1O (stereo not given),1,-6,6,2,1,/,/,
CN1C[C@H](CO)C=C2c3cccc4[nH]cc(c34)C[C@H]21,39*,i,-369,-209,-284,30*,25*,K7 EDANS ctr=>70
Cc1cc(O)c2c(C)c(CC(=O)N3C[C@H]4C[C@@H](C3)c3cccc(=O)n3C4)c(=O)oc2c1,-6,-72,-85,-15,-64,/,/,
CC[C@@]1(O)C(=O)OCc2c1cc1n(c2=O)Cc2cc3c(NC(=O)CN)cccc3nc2-1,350*,i,i,i,i,109*,99*,
O=C(Cc1cc(=O)oc2cc(O)ccc12)NN=Cc1ccc(N(CCCl)CCCl)cc1,119*,i,i,i,i,44*,31*,K7 EDANS ctr=i
CCc1cc(OC)c(CCN)cc1OC,1,-6,-1,-1,-3,/,/,
O=c1c2ccccc2nc(/C=C/c2ccc(O)cc2)n1-c1ccc(O)cc1,26*,-37,-467,-15,-346,14*,2,K7 EDANS ctr=>23
CCOC(=O)c1c(NC(=O)c2c(N)n(CCCOC)c3nc4ccccc4nc23)sc2c1CCCC2,0,-12,-12,-8,-11,/,/,
O=c1[nH]c2cc(Cl)ccc2n1C1CCN(Cc2ccc(-c3nc4ccc(F)cc4nc3-c3ccccc3)cc2)CC1,-3,-8,-1,0,-5,/,/,
COc1c(C)cc(C(=O)C2CCCN(C3CCOCC3)C2)cc1C (stereo not given),0,1,-1,-3,2,/,/,
c1cncc(-c2ccc3n2Cc2cnnn2-c2ccccc2-3)c1,0,-118,-409,-33,-339,/,/,
COc1cc(C)cc2oc(=O)c(CC(=O)N3C[C@H]4C[C@@H](C3)c3cccc(=O)n3C4)c(C)c12,22*,i,i,-250,-460,15*,17*,
CCOCCCn1c(N)c(C(=O)Nc2sc3c(c2C(=O)OC)CCCC3)c2nc3ccccc3nc21,28*,i,i,-456,i,1,1,
O=c1[nH]c(=S)n(Cc2ccc(F)cc2)c(O)c1C=NCC1CCCO1 (stereo not given),0,-7,0,-2,3,/,/,
SMILES,KLK7 zymogen act,ADAM10 inh,PLC-beta3 inh,ADAM17 inh,PLC-gamma1 inh,KLK7 act conf,EDANS-DABCYL int,others
O=c1ccc2cc(O[C@@H]3O[C@H](CO)[C@@H](O)[C@H](O)[C@H]3O)c(O)cc2o1,53*,i,i,i,i,67*,71*,
Cc1cc(OCC(=O)N2CCC(C(=O)O)CC2)c2c3c(c(=O)oc2c1)CCC3,19*,i,-407,-316,-301,13*,16*,
O=c1[nH]c(=S)n(Cc2ccc(F)cc2)c(O)c1/C=N/N1CCCCC1,14*,-4,-15,1,-7,2,1,
COc1ccc2cc(C(=O)C3CCCN(C4CCOCC4)C3)ccc2c1 (stereo not given),139*,i,i,-473,i,4,20*,
CC(=O)N1CCC2(CC1)CC(=O)c1cc(OCC(=O)N3CCN(C)CC3)ccc1O2,42*,i,i,-475,i,63*,68*,
Brc1ccc2c(c1)C(OC1CN3CCC1CC3)c1ccccc1CS2 (stereo not given),0,1,3,0,9,/,/,
CC(C)N1CCOC(c2ccc(O)c(O)c2)C1 (stereo not given),1,3,0,1,-1,/,/,
CCn1c(=O)cc(OCC(=O)N2CCC3(CC2)OCCO3)c2ccccc21,0,-2,7,0,2,/,/,
COc1ccc(-n2c(/C=C/c3ccc(O)c(OC)c3)nc3ccccc3c2=O)cc1,-1,-28,i,-8,i,/,/,
CC(=O)N1CCC2(CC1)CC(=O)c1cc(OCC(=O)N3CCC4(CC3)OCCO4)ccc1O2,36*,i,i,-354,i,70*,65*,
COc1ccc2c(c1)[nH]c1c(C)nccc12,47*,i,i,-336,i,20*,11*,K7 EDANS ctr=i
O=C(NCCN1CCC2(CC1)C(=O)NCN2c1ccccc1)c1cc(C(F)(F)F)ccc1C(F)(F)F,1,-1,1,-1,2,/,/,
CC1=C[C@@H]2c3cccc4[nH]cc(c34)C[C@H]2N(C)C1,2,-61,-165,-25,-118,/,/,
O=C(c1cc2c(s1)-c1ccccc1OC2)N1CCC2(CC1)OCCO2,50*,i,i,i,i,63*,75*,
CC(=O)C1C(N2CC2)CC2C3CC=C4CC(O)CCC4(C)C3CCC21C (stereo not given),0,13,6,1,4,/,/,
CC(C)C(CN1CCC(C)(c2cccc(O)c2)[C@@H](C)C1)NC(=O)C1Cc2ccc(O)cc2CN1 (stereo not given in full),0,-5,1,-2,-1,/,/,
